Data published in PubChem BioAssay (Tox21).
Records with an inconclusive call do not appear. Calls of active or inactive are those of the source. Unless noted, the call rests on the fitted dose curve; in most records, active means well fitted curve in the direction sought with a large enough effect in the repeat runs; inconclusive means weak or mixed curves; inactive means no such curve, though single readings can be large; an effect the other way counts as inactive or inconclusive.

How the values were obtained:
[1] = A CellTox Green Cytotoxicity Assay to monitor cytotoxicity in HepG2 cells - 0 hour (AID 1224882); conditions: CellTox Green fluorescence; series mostly up to 76.8 µM; further: nearly all actives have a fitted effect of over 35% in size
Procedure, shortened: (§1)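 Nonlytic assay: viable cells exclude the dye, so fluorescence scales with cell death. HepG2 at 600 cells/well, compounds added after 5 h, signal read across 40 h.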

[2] = A CellTox Green Cytotoxicity Assay to monitor cytotoxicity in HepG2 cells - 32 hour (AID 1224883); conditions: CellTox Green fluorescence; series mostly up to 76.8 µM; further: nearly all actives have a fitted effect of over 50% in size
Procedure, shortened: as §1

[3] = A CellTox Green Cytotoxicity Assay to monitor cytotoxicity in HEK293 cells - 8 hour (AID 1224884); conditions: CellTox Green fluorescence; series mostly up to 76.8 µM; further: nearly all actives have a fitted effect of over 35% in size; further: potency means the concentration at half of the fitted maximal effect
Procedure, shortened: (§2)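 Seeding of HEK293 cells together with cytotoxicity dye preceded a 5 h incubation at 37 C/5% CO2. Test compounds in DMSO were then added and fluorescence monitored across 40 h.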

[4] = qHTS RealTime-Glo MT Cell Viability Assay in HepG2 cells - 16 hour (AID 1224885); conditions: RealTime-Glo luminescence; series mostly up to 76.8 µM; further: nearly all actives have a fitted effect of over 50% in size
Procedure, shortened: (§3)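 Real-time, nonlytic viability: 600 HepG2 cells/well mixed with NanoLuc enzyme plus prosubstrate; 5 h settle, compound (DMSO) added by pintool; luminescence monitored over 40 h at 37 C.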

[5] = qHTS RealTime-Glo MT Cell Viability Assay in HEK293 cells - 24 hour (AID 1224886); conditions: RealTime-Glo luminescence; series mostly up to 76.8 µM; further: nearly all actives have a fitted effect of over 50% in size; further: potency means the concentration at half of the fitted maximal effect
Procedure, shortened: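 Cells + reagent dispensed (600 cells/well, HEK293) → 5 h at 37 C/5% CO2 → 23 nL compound in DMSO pinned → 40 h at 37 C → luminescence read at 0, 8, 16, 24, 32, 40 h.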

[6] = qHTS RealTime-Glo MT Cell Viability Assay in HEK293 cells - 8 hour (AID 1224887); conditions: RealTime-Glo luminescence; series mostly up to 76.8 µM; further: nearly all actives have a fitted effect of over 50% in size; further: potency means the concentration at half of the fitted maximal effect
Procedure, shortened: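 Tox21 screen in HEK293 using RealTime-Glo MT chemistry, with cells and reagent co-dispensed. Luminescence proportional to viable cell number was captured at intervals during 40 h compound exposure at 37 C.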

[7] = A CellTox Green Cytotoxicity Assay to monitor cytotoxicity in HEK293 cells - 16 hour (AID 1224888); conditions: CellTox Green fluorescence; series mostly up to 76.8 µM; further: nearly all actives have a fitted effect of over 35% in size; further: potency means the concentration at half of the fitted maximal effect
Procedure, shortened: as §2

[8] = qHTS RealTime-Glo MT Cell Viability Assay in HepG2 cells - 0 hour (AID 1224889); conditions: RealTime-Glo luminescence; series mostly up to 76.8 µM; further: nearly all actives have a fitted effect of over 50% in size
Procedure, shortened: as §3

[9] = A CellTox Green Cytotoxicity Assay to monitor cytotoxicity in HepG2 cells - 8 hour (AID 1224890); conditions: CellTox Green fluorescence; series mostly up to 76.8 µM; further: nearly all actives have a fitted effect of over 45% in size
Procedure, shortened: as §1

[10] = qHTS assay to identify small molecule antagonists of the estrogen receptor alpha (ER-alpha) signaling pathway using the BG1 cell line in the presence of 0.1 nM 17-beta-estradiol - cell viability counter screen (AID 1259241); conditions: VM7Luc4E2 (BG1) viability, CellTiter-Fluor protease, 22 h, 0.1 nM estradiol agonist added; series mostly up to 92.4 µM; further: nearly all actives have a fitted effect of over 40% in size
Procedure, shortened: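 Cytotoxicity counter-screen: live-cell protease activity measured by fluorescence (30 min reagent step) in the same wells. Cells were VM7Luc4E2 with endogenous ER-alpha and ERE-driven luciferase, treated 22 hr at 37C alongside 0.1 nM 17beta-estradiol final.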

[11] = qHTS assay to identify small molecule antagonists of the androgen receptor (AR) signaling pathway using the MDA cell line in the presence of 0.5 nM R1881 - cell viability counter screen (AID 1259242); conditions: MDA-kb2 viability, CellTiter-Fluor protease fluorescence, 16 h; series mostly up to 92.4 µM; further: nearly all actives have a fitted effect of over 45% in size
Procedure, shortened: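 R1881 at 0.5 nM final stimulated MDA-kb2 cells during 16 hr compound treatment at 37C. Cytotoxicity read: CellTiter-Fluor fluorescence after 30 min.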

[12] = biological target: Estrogen receptor (Homo sapiens) (UniProt P03372); experiment: qHTS assay to identify small molecule antagonists of the estrogen receptor alpha (ER-alpha) signaling pathway using the BG1 cell line in the presence of 0.1 nM 17-beta-estradiol (AID 1259244); conditions: VM7Luc4E2 (BG1) ERE-luciferase, antagonist mode, 0.1 nM E2, 22 h; series mostly up to 92.4 µM; further: nearly all actives have a fitted effect of over 50% in size
Estrogen receptor (Homo sapiens), sequence (P03372 whole entry, looked up): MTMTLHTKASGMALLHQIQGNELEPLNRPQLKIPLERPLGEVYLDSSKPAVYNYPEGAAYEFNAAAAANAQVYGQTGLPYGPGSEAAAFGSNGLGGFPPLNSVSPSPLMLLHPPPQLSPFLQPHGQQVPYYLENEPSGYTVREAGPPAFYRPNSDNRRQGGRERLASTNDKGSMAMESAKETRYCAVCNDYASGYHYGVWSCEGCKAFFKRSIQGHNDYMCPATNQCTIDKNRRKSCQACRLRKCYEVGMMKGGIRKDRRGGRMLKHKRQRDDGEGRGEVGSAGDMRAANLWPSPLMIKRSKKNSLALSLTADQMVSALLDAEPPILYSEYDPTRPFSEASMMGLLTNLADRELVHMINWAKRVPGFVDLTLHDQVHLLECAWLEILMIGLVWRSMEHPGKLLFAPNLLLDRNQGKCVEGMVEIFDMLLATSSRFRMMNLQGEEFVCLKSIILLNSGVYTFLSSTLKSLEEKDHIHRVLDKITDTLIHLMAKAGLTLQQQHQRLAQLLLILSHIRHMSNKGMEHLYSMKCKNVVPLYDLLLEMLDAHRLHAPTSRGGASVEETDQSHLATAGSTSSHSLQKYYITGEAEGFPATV
Procedure, shortened: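 VM7Luc4E2; 4xERE-luciferase; 0.1 nM E2 final; 22 h co-incubation, 37C; ONE-Glo luminescence after 30 min at room temperature.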

[13] = qHTS assay to identify small molecule phospholipidosis (PLD) inducers (AID 1259344; active means well fitted curve in the direction sought with a large enough effect; an effect the other way counts as inactive or inconclusive); conditions: HepG2 phospholipidosis, LipidTOX Red imaging, 24 h; series mostly up to 38.3 µM
Procedure, shortened: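 HepG2 cells, 900/well, treated with compound plus LipidTOX Red for 24 h at 37 C; amiodarone positive and DMSO negative controls. Fixed with paraformaldehyde/Hoechst, then high-content imaging scored LipidTOX pit count and integrated intensity per well and per cell.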

[14] = qHTS assay to identify small molecule HDAC inhibitors (AID 1259364); conditions: HCT-116 HDAC-Glo I/II luminescence, 2 h; series mostly up to 92.4 µM;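 further: wild-type HCT-116 cells with endogenous class I/II HDAC activity; top concentration of the series differs between compounds; nearly all actives have a fitted effect of over 45% in size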
Procedure, shortened: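 Relative class I and II HDAC activity is taken from the luminogenic signal in HCT-116 cells, with compound exposure 2 hr and reagent development 30 min at room temperature.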

[15] = qHTS assay to identify small molecule HDAC inhibitors - cell viability counter screen (AID 1259365); conditions: HCT-116 viability, CellTiter-Glo ATP luminescence, 2 h; series mostly up to 92.4 µM; further: nearly all actives have a fitted effect of over 50% in size
Procedure, shortened: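 CellTiter-Glo luminescence (30 min, room temperature) reported viability after a 2 h compound exposure at 37 C. Cells: wild-type HCT-116, 1,500 per well, seeded the night before.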

[16] = qHTS assay to identify small molecule agonists of the sonic hedgehog signaling (Shh) pathway - cell viability counter screen (AID 1259366); conditions: NIH/3T3 Gli1-Luc viability, CellTiter-Fluor, 24 h; series mostly up to 92.4 µM; further: nearly all actives have a fitted effect of over 50% in size
Procedure, shortened: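 Cytotoxicity counter screen: CellTiter-Fluor reagent added after 23 h compound exposure, then 1 h at 37C and fluorescence read. Cells were 3T3 Gli1-Luc, seeded 2,000 per well and dosed 4 h post-plating.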

[17] = qHTS assay to identify small molecule antagonists of the sonic hedgehog signaling (Shh) pathway - cell viability counter screen (AID 1259367); conditions: NIH/3T3 Gli1-Luc viability, CellTiter-Fluor, 24 h; series mostly up to 92.4 µM; further: nearly all actives have a fitted effect of over 55% in size
Procedure, shortened: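 NIH/3T3-derived Gli1-Luc reporter cells, 2,000/well, plated 4 hr before compound addition, then stimulated with conditioned medium for 24 hr at 37C. Viability measured in the same wells by CellTiter-Fluor fluorescence, reagent added at 23 hr for 1 hr.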

[18] = qHTS assay to identify small molecule agonists of the sonic hedgehog signaling (Shh) pathway (AID 1259368; calls by dose curve;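 further: NIH/3T3-derived 3T3Gli1-Luc cells carrying a stable Gli1-driven firefly luciferase reporter; nearly all actives have a fitted effect of over 15% in size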); conditions: NIH/3T3 Gli1-Luc reporter, luciferase, 24 h; series mostly up to 92.4 µM
Procedure, shortened: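 Mouse fibroblast (NIH/3T3) reporter cells with stably integrated Gli1-Luc were treated 24 hr with compound; firefly luciferase luminescence served as the read-out.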

[19] = qHTS assay to identify small molecule antagonists of the sonic hedgehog signaling (Shh) pathway (AID 1259369; calls by dose curve; further: nearly all actives have a fitted effect of over 45% in size); conditions: NIH/3T3 Gli1-Luc reporter, Shh antagonist, luminescence 24 h; series mostly up to 92.4 µM
Procedure, shortened: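 Conditioned medium drives Shh signalling in 3T3Gli1-Luc cells; compounds in DMSO co-applied, 24hr at 37 C, then luciferase luminescence.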

[20] = biological target: Androgen receptor (Homo sapiens) (UniProt P10275); experiment: qHTS assay to identify small molecule antagonists of the androgen receptor (AR) signaling pathway using the MDA cell line in the presence of 0.5 nM R1881 (AID 1259243); conditions: MDA-kb2 MMTV-luciferase, R1881 0.5 nM, 16 h; series mostly up to 92.4 µM; further: nearly all actives have a fitted effect of over 50% in size
Androgen receptor (Homo sapiens), sequence (P10275 whole entry, looked up): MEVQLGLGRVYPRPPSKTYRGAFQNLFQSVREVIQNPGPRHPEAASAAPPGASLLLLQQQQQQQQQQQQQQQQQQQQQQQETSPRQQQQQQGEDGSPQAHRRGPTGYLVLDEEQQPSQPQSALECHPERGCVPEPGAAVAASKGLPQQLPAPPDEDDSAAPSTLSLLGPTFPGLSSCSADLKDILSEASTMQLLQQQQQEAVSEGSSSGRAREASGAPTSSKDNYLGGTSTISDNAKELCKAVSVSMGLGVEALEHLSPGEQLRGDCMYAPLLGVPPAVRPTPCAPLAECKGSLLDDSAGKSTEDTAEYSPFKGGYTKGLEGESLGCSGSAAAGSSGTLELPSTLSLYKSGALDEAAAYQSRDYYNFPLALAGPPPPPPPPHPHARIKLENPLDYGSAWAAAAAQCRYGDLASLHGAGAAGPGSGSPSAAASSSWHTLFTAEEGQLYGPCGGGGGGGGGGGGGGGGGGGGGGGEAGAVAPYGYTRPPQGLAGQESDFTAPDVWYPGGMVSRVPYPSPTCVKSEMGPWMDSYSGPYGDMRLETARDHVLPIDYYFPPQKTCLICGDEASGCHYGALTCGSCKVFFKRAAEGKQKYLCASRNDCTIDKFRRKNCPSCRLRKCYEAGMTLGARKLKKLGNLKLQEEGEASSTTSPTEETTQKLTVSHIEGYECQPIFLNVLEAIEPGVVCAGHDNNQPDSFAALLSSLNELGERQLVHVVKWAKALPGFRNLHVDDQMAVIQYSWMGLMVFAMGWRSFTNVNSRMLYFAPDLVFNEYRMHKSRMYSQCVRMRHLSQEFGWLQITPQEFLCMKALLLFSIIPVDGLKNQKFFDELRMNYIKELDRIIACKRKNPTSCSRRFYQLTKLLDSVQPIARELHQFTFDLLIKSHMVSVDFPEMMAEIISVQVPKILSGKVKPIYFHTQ
Procedure, shortened: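 We exposed MDA-kb2 cells to compounds under 0.5 nM R1881 stimulation for 16 hr at 37C and quantified MMTV-driven luciferase by luminescence.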

Measured: Potency

Cc1ccc(Nc2c(F)cccc2Cl)c(CC(=O)O)c1
not listed: [20]
inactive: all other assays above

CNC1CCCN(c2c(F)cc3c(=O)c(C(=O)O)cn(C4CC4)c3c2OC)C1 (stereo unspecified)
not listed: [20]
inactive: all other assays above

CC(=O)OC(C)C[N+](C)(C)C (stereo unspecified)
not listed: [19] | [20]
inactive: all other assays above

CC(=O)Oc1cccc(O)c1
not listed: [20]
inactive: all other assays above

CC1CCC(C(C)CS)CC1S (stereo unspecified)
active: [3] 49 µM | [7] 49 µM
not listed: [12] | [13]
inactive: all other assays above

CCO[Si](C)(CCCOCC1CO1)OCC (stereo unspecified)
not listed: [13] | [19] | [20]
inactive: all other assays above

O=CNNC=O
not listed: [13] | [20]
inactive: all other assays above

CN1C(CSCC(F)(F)F)Nc2cc(Cl)c(S(N)(=O)=O)cc2S1(=O)=O (stereo unspecified)
active: [5] 16.9 µM | [6] 19 µM
not listed: [18] | [19]
inactive: all other assays above

O=C(O)c1cccc(C[C@@H]2COc3ccc(OCc4nc5cc(F)ccc5s4)cc3[C@@H]2O)c1
not listed: [13] | [20]
inactive: all other assays above

COC(C)(C)OC
not listed: [13] | [15] | [20]
inactive: all other assays above

CSCC[C@H](NC(=O)[C@H](Cc1c[nH]c2ccccc12)NC(=O)CCNC(=O)OC(C)(C)C)C(=O)N[C@@H](CC(=O)O)C(=O)N[C@@H](Cc1ccccc1)C(N)=O
not listed: [20]
inactive: all other assays above

NC(=O)CCCCC(N)=O
not listed: [13] | [18] | [20]
inactive: all other assays above

CCC(CO)(CO)CO
not listed: [13] | [15]
inactive: all other assays above

COC(OC)OC
not listed: [13] | [20]
inactive: all other assays above

CCOC(=O)C(C)O (stereo unspecified)
not listed: [13] | [20]
inactive: all other assays above
